Bioassay records as filed in PubChem.
LASV entry inh: Lassa virus entry inhibition | Lassa virus pseudotype entry inhibition, cell reporter | Potency, µM (top dose mostly 37.9 µM), for the others: at the highest dose activity change, negative = inhibition, hits mostly inhibitors | actives 1.2% (n = 300,000); calls by dose curve; tested in HEK293 cells; further: nearly all actives have a fitted effect of over 50% in size
VACV mCherry inh: vaccinia inhibition (mCherry reporter); Vaccinia virus mCherry reporter infection, fluorescence; Potency, µM (top dose mostly 36.5 µM), for the others: at the top dose activity change, negative = inhibition, most hits filed as inhibitors; actives 0.63% (n = 310,000); calls by dose curve; tested in A549 cells; further: nearly all actives have a fitted effect of over 35% in size
FMDV antiviral: foot and mouth disease virus antiviral activity | Potency, µM (highest dose often 57.9 µM), inactives show top-dose activity change, negative = inhibition, most hits filed as inhibitors | FMDV antiviral cell-based qHTS | actives 1.2% (n = 410,000) | AID 1159524; calls by dose curve; tested in HEK293T cells; further: read-out not given here; nearly all actives have a fitted effect of over 45% in size
Marburg entry inh: inhibitors of Marburg virus binding or cell entry; Marburg virus pseudotyped entry inhibition, cell reporter; Potency, µM (series often up to 37.8 µM), for the others: at the highest dose activity change, negative = inhibition, usual class: inhibitors; actives 1.8% (n = 300,000); AID 540276; calls by dose curve; tested in HEK293 cells
VACV Venus inh: vaccinia inhibition (Venus reporter) | AID 720580 | Potency, µM (top dose mostly 36.5 µM), for the others: at the highest dose activity change, negative = inhibition, most hits filed as inhibitors | actives 0.46% (n = 330,000) | Vaccinia virus Venus reporter expression, fluorescence; calls by dose curve; tested in A549 cells; further: nearly all actives have a fitted effect of over 30% in size
Numbers without * were called inactive; i = inactive; ? = inconclusive; . = no result shown; [ ] = dose if it differs, or a comment. Sampled rows, rich in hits. Any-hit rate of the full collection: about 3.2%. On the % scale 0 is the no-effect control and ±100 the full control effect; potency means the concentration at half of the fitted maximal effect.

SMILES	LASV entry inh	VACV mCherry inh	FMDV antiviral	Marburg entry inh	VACV Venus inh
Cc1ccc(S(=O)(=O)NCCC(=O)N2CCN(c3cccc(Cl)c3)CC2)cc1C	-25.3%	-13.9%	?	?	-23.8%
O=C(OCC(=O)N1CCCC1=O)C1COc2ccccc2O1 (stereo not given)	.	-7.7%	-2.6%	.	7.6%
O=c1n(Cc2ccc(F)cc2Cl)c2ccccc2c2nc(-c3ccccc3)nn12	6.8%[46.1 µM]	-7.8%	6.6%	.	-15.7%
COc1ccc(/C=C2\CC/C(=C\c3ccc(OC)c(OC)c3)C2=O)cc1OC	?	i	?	?	-8.5%
O=C(Cc1coc2cc3c(cc12)CCC3)OCC(=O)N1CCCC1=O	?	i	14.1µM*	?	-10.9%
CCOc1ccc(C(C(=O)NCC2CCCO2)N(C(=O)c2snc(C(N)=O)c2N)c2cccc(F)c2)cc1 (stereo not given)	?	-16.0%	-16.1%	?	-8.6%
C=CCc1cccc(/C=N/NC(=O)CNc2ccccc2)c1O	?	.	13.8%	?	?
C=C1C(=O)[C@]23C[C@H]1CC[C@H]2[C@]1(C)[C@@H](OC(C)=O)CC[C@@](C)(C(=O)OC)[C@H]1C[C@@H]3OC(C)=O	.	?	11.2µM*	.	?
COc1ccc(/C=C/c2nc3ccccc3n2C)cc1	0.112µM*	?	1.78µM*	?	?
NC(=O)CN1CCN(CCN2C(=O)c3cccc4cccc(c34)C2=O)CC1	.	.	-4.0%	.	.
COCCN1C(=O)NC(c2cccc(F)c2)C(C(C)=O)=C1C (stereo not given)	.	.	.	-6.0%[14.2 µM]	.
COc1cc2ncn(-c3cc(OCc4ccccc4Cl)c(C(N)=O)s3)c2cc1OC	0.628µM*	.	.	.	.
COc1nc(-c2ccncc2)nc2ccccc12	26.9%	-16.6%	-18.3%	-28.6%	-9.8%
CCCCN1CCC(COC(=O)c2cc(Cl)c(N)c3c2OCCO3)CC1	.	i	-0.3%	11.2µM*	-12.0%
COCCOC(=O)c1[nH]c2c(c1C)C(=O)CC(c1cc(OC)ccc1OC)C2 (stereo not given)	.	-19.2%	-9.3%	.	-25.4%
O=C(Nc1ccc(N2CCN(C(=O)c3ccccc3)CC2)c(Cl)c1)c1ccc(Br)o1	20.6µM*	.	-26.9%	?	.
COc1ccc2c(c1)C(C)=CC(C)(C)N2S(=O)(=O)c1ccc(NC(C)=O)cc1	?	-15.3%	-27.3%	1.12µM*	?
COc1cc2c3c(n(C)c(=O)c2cc1OC)-c1cc2c(cc1C3=O)OCO2	?	-5.2%	-11.6%	0.562µM*	19.0%
COc1ccc(CCNC(=O)c2nnn(-c3ccc4c(c3)OCCO4)c2N)cc1OC	?	.	3.55µM*	?	.
COc1ccc(CCN2C(=O)c3[nH]nc(-c4ccccc4O)c3C2c2cccc(Cl)c2)cc1 (stereo not given)	?	2.2%[1.46 µM]	-13.4%	?	?
Cc1nnc(N2CCOCC2)c2nn(-c3ccccc3)c(C)c12	?	-14.1%	-17.5%	-23.9%	-16.0%
Cc1ccc(S(=O)(=O)/C=C/C#N)cc1	2.31µM*	i	-6.6%	?	-10.8%
CC(=O)Nc1ccc(/C=C/c2nc3ccccc3s2)cc1	.	20.4%	.	.	34.6%
C=C(CC(=O)OC)C[C@]1(CC(=O)OC)CC2(CC=C(C)C)C(=O)C(C(=O)c3ccccc3)=C(OC(=O)c3ccc(Br)cc3)C(CC=C(C)C)(C1)C2=O (stereo not given in full)	.	.	.	3.5%[14.2 µM]	.
Cc1cc(C)n(-c2ccc(C(=O)N3CCN(S(=O)(=O)c4ccc(Br)cc4Cl)CC3)cc2)n1	.	-28.8%	?	.	?
SMILES	LASV entry inh	VACV mCherry inh	FMDV antiviral	Marburg entry inh	VACV Venus inh
CC1CCCN(CCS(=O)(=O)c2ccccc2)C1 (stereo not given)	9.3%[46.1 µM]	10µM*	24.8%	?	?
Cc1ccc(N/C=C/C(=O)c2cccs2)cc1C	10µM*	-7.2%	?	?	-14.1%
CN(C)c1ccc(N2C(=O)CSC2=S)cc1	-2.4%	241.4%	-23.4%	21.5%	321.3%
CCOC(=O)CSC1=NC(=O)/C(=C/c2ccc(Br)cc2)S1	5.4%	-2.1%	25.1µM*	7.7%[46.1 µM]	-13.0%
CCCN(C(=O)CCNC(=O)Cn1cnc2ccccc2c1=O)c1cccc(Cl)c1	-4.2%	i	-16.4%	?	-9.0%
COc1cc(-c2nc3cnccn3c2Nc2ccc(C(C)C)cc2)ccc1O	?	?	39.8µM*	?	?
Nc1ccc(C(=O)OCC2=NC3C=c4ccccc4=CC3=N2)cc1 (stereo not given)	.	.	.	1.64µM*	.
O=C(Nc1ncccn1)c1cc(-c2ccc(F)cc2)nc2ccccc12	5.2%[46.1 µM]	-20.2%	31.6µM*	2.7%[46.1 µM]	-11.2%
CN(C)S(=O)(=O)c1ccc2c(c1)N(CC(=O)N1CCN(c3ccc(F)cc3)CC1)CCS2	1.4%[46.1 µM]	-9.5%	-28.0%	.	-2.5%
Cc1cc(=O)oc2cc(Oc3ccc([N+](=O)[O-])cc3[N+](=O)[O-])ccc12	-25.5%	i	35.5µM*	?	-8.5%
O=C(C1CCCCC1)N1C[C@H](O)[C@H](n2cc(-c3ccc(F)cc3)nn2)C[C@@H]1c1ccc(Cl)cc1	.	.	.	7.91µM*	.
COC(=O)CSCc1nc(-c2ccc(C(=O)OC)cc2)oc1C	7.08µM*	0.7%	-4.2%	.	1.7%
COc1ccccc1-c1cc(C(F)(F)F)nc(N2CCCC2)n1	-23.1%	.	2.5%	-1.9%	.
OC(CC#CCN1CCCCC1)(c1ccccc1)c1ccccc1	?	-11.6%	-18.9%	?	-18.0%
COc1cc(OC)c2nc(-c3cc4c(c(OC)c3)OCCN(Cc3cn(C)nc3C)C4)cc(C)c2c1	.	-15.5%	-11.6%	.	-3.6%
COc1cc(NC(=S)N2CCC(C(O)(c3ccccc3)c3ccccc3)CC2)cc(OC)c1	?	?	-4.2%	?	?
CC(=O)N1CCN(C(=O)c2sc3ncnc(NCC4CCCO4)c3c2C)CC1 (stereo not given)	.	i	-10.2%	.	0.0%
CC(C)C1=Nc2nc(N)nn2C(=O)C1	.	.	.	4.4%	.
O=C1c2[nH]nc(-c3ccccc3O)c2C(c2cccc(O)c2)N1Cc1ccco1 (stereo not given)	0.501µM*	.	-13.2%	0.4%	-23.5%
COc1ccccc1NS(=O)(=O)c1cc(NC(=O)c2ccncc2)ccc1N1CCCC1	?	-11.4%	42.8%	11.2µM*	-19.0%
Cc1cc(C(=O)COC(=O)CC2Sc3ccccc3NC2=O)c(C)n1-c1cccc(C(F)(F)F)c1 (stereo not given)	0.1%	i	12.4%	1.2%	-5.5%
CCCCc1c(-c2ccc(OC)c(OC)c2)ncn1CCc1ccccc1OC	.	?	?	.	-16.6%
Cn1c(Cl)cnc1C1CC(=O)c2cc(Cl)ccc2O1 (stereo not given)	?	-1.8%	20µM*	10µM*	-13.6%
Cc1ccc2nc(NCc3ccccc3Cl)c3nnnn3c2c1	2.3%[46.1 µM]	-18.9%	-11.3%	11.1%[46.1 µM]	-25.4%
CN(C)CCCNC(=O)C[C@H]1C[C@H](C(=O)N2CCOCC2)[C@@]2(C)c3[nH]c4cc(-c5ccco5)ccc4c3CCN2C1=O	.	-15.7%	-13.6%	.	-18.0%
CCc1ccc(-c2cc(C(=O)Nn3cnnc3)c3ccccc3n2)cc1	1.3µM*	-14.0%	11.2µM*	1.03µM*	-5.5%
